Assay [1] can be described thus: qHTS assay to identify small molecule antagonists of the thyroid receptor (TR) signaling pathway - cell viability counter screen (AID 743064). Also: nearly all actives have a fitted effect of over 50% in size. Also: potency is read from the fitted curve at half-maximal effect. In short, it runs like this:
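In-well cytotoxicity read by CellTiter-Fluor (30 min, 37 C) following 23.5 h exposure of GH3 cells bearing a TRE-luciferase sensor. Compounds were added alongside 1 nM (final) T3 to drive TR transactivation.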
A general note: In qHTS, concentration-response curves come from the screen itself.

The test system of assay [2] is thyroid hormone receptor (rat, GH3 cells). Put plainly: qHTS assay to identify small molecule agonists of the thyroid receptor (TR) signaling pathway (AID 743066; calls by dose curve).
Assay [3] addresses Estrogen receptor (Homo sapiens) (UniProt P03372). Kind of assay: qHTS assay to identify small molecule antagonists of the estrogen receptor alpha (ER-alpha) signaling pathway (AID 743069; active = well fitted curve in the direction sought with a large enough effect in the signal ratio in the repeat runs, not every such curve was filed as active; inconclusive = weak or mixed curves, or effect the other way; inactive = no such curve, though single readings can be large or run the other way; the % refers to the signal ratio). Summed up: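 A 17beta-estradiol challenge was applied right after compound transfer to ER-alpha-UAS-bla HEK293 cells previously kept in charcoal-stripped serum. Plates stood 18 hr at 37C and 5% CO2; fluorescence was read following 2 hr FRET substrate loading at room temperature.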

Assay [4] is described as follows: qHTS assay to identify small molecule antagonists of the estrogen receptor alpha (ER-alpha) signaling pathway - cell viability counter screen (AID 743074; calls by dose curve;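 also: HEK293 cells carrying ER-alpha-UAS-bla reporter stimulated with 17beta-estradiol; nearly all actives have a fitted effect of over 45% in size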).
The target of assay [5] is Estrogen receptor (Homo sapiens) (UniProt P03372). Kind of assay: qHTS assay to identify small molecule agonists of the estrogen receptor alpha (ER-alpha) signaling pathway (AID 743075; calls by dose curve;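 also: HEK293 GripTite cells with ER-alpha and UAS-driven beta-lactamase reporter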; also: potency is read from the fitted curve at half-maximal effect).
Assay [6] has the same target. Put plainly: qHTS assay to identify small molecule agonists of the estrogen receptor alpha (ER-alpha) signaling pathway using the BG1 cell line (AID 743079). Also: nearly all actives have a fitted effect of over 20% in size. Also: potency is read from the fitted curve at half-maximal effect. The following applies: BG1Luc4E2 cells, ERE-luciferase agonist, 22 h.
Assay [7] is described as follows: qHTS assay to identify small molecule antagonists of the estrogen receptor alpha (ER-alpha) signaling pathway using the BG1 cell line (AID 743080; calls by dose curve;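 also: BG1 cells stimulated with 17beta-estradiol alongside compound; nearly all actives have a fitted effect of over 25% in size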). In short, it runs like this: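 BG1-Luc-4E2 cells (endogenous full-length ER-alpha, 4xERE luciferase) hormone-starved 5 days in charcoal-stripped FBS, plated 4,000/well for 24 h, then compound plus 17beta-estradiol for 21.5 h at 37 C; ONE-Glo luminescence read.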

Assay [8] can be described thus: qHTS assay to identify small molecule antagonists of the estrogen receptor alpha (ER-alpha) signaling pathway using the BG1 cell line - cell viability counter screen (AID 743081).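 Also: compound given together with 17beta-estradiol as the ER stimulus; nearly all actives have a fitted effect of over 45% in size.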 Also: potency is read from the fitted curve at half-maximal effect.
The target in assay [9] is Aromatase (Homo sapiens) (UniProt P11511). Put plainly: qHTS assay to identify aromatase inhibitors (AID 743083). Also: nearly all actives have a fitted effect of over 55% in size.
Assay [10] in a line: qHTS assay to identify small molecule antagonists of the thyroid receptor (TR) signaling pathway (AID 743065). Also: nearly all actives have a fitted effect of over 55% in size. Also: potency is read from the fitted curve at half-maximal effect. Summed up:
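GH3.TRE-Luc rat pituitary cells carrying two TR response elements driving luciferase were plated for 4 h, given compound plus 1 nM T3 (final), and incubated 23.5 h at 37 C. ONE-Glo luminescence measured reporter inhibition; CellTiter-Fluor fluorescence tracked cytotoxicity.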

A number with no mark means an inactive call. Active and inactive are the calls of the source. Unless noted, calls follow the shape of the dose curve; as a rule, active = well fitted curve in the direction sought with a large enough effect in the repeat runs; inconclusive = weak or mixed curves; inactive = no such curve, though single readings can be large; an effect the other way counts as inactive or inconclusive.
% is scaled to controls: 0 for no effect and ±100 for the full control effect.

Chain of Estrogen receptor (Homo sapiens) (P03372 whole entry, looked up): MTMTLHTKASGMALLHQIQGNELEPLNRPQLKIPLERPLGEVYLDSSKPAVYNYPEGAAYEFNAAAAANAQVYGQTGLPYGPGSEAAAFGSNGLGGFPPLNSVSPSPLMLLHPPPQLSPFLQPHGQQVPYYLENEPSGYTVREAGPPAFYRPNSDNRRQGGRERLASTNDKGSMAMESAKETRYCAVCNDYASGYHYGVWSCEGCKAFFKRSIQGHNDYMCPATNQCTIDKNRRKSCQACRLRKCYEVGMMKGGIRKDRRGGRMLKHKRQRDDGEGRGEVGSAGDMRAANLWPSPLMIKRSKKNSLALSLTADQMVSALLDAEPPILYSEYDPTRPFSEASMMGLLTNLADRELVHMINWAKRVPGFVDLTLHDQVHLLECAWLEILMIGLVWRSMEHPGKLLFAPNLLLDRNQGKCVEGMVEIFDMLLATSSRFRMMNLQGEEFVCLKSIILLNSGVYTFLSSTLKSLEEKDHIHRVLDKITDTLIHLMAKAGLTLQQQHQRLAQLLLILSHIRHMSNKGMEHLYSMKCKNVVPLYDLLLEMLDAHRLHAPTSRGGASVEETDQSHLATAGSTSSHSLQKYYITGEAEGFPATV
Chain of Aromatase (Homo sapiens) (P11511 whole entry, looked up): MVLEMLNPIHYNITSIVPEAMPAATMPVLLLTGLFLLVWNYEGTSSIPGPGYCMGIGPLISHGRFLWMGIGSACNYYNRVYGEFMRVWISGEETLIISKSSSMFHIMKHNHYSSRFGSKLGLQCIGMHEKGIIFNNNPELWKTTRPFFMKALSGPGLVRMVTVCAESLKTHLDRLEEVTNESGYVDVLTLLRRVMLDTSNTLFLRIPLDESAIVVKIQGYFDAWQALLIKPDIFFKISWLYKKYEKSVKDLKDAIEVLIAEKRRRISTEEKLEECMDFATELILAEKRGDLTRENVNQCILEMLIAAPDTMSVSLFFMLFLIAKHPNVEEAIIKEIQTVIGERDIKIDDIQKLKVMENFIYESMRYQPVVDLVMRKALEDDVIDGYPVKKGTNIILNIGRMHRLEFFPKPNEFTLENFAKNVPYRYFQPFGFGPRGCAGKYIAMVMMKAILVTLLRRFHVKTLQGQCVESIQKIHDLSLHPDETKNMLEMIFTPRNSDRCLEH

Consider `Cn1c(CCCC(=O)O)nc2cc(N(CCCl)CCCl)ccc21`, for which the Potency entry in assay [1], in assay [2], in assay [3], in assay [4], in assay [5] and in assay [7] was “inactive” throughout. Moreover, in assay [9], the Potency result was “inactive”. Also, the activation in assay [6] (at 70.3 µM (top of the series)) is -7.85%. The Potency in assay [8] is 1060 nM (active).

On to `BrCCc1ccccc1`, for which the Potency entry in assay [1], in [10], in [2], in assay [4], in [8] and in assay [9] was “inactive” each time.

As for `O=C(O)C(F)(F)C(F)(F)C(F)(F)C(F)(F)C(F)(F)C(F)(F)F`, the Potency entry in [1], in [10], in [2], in assay [8] and in assay [9] was “inactive” throughout.

On to `CC1=C2[C@H]3OC(=O)[C@@H](C)[C@@H]3CC[C@@]2(C)C=CC1=O`, for which the Potency entry in [1], in assay [10], in assay [2], in [4], in assay [8] and in [9] was “inactive” throughout.

For the molecule `CCCOC(=O)Cc1ccc(OCC(=O)N(CC)CC)c(OC)c1`, the Potency entry in assay [1], in [10], in assay [2], in assay [4] and in assay [9] was “inactive” in each case.

Consider `C[C@]12C=CC(=O)C=C1CC[C@@H]1[C@@H]2CC[C@@]2(C)[C@H]1CC[C@]2(C)O`, for which the Potency entry in assay [1], in assay [2], in assay [4], in assay [7], in [8] and in assay [9] was “inactive” throughout. In addition, the figures for the Potency in assay [5] and in assay [6] were 425 nM [inconclusive] (active) and 150 nM (active), respectively.

Consider `CC(C)C(C)(N)C#N` (configuration not stated), for which the Potency result in assay [1], in assay [10], in assay [2], in assay [8] and in assay [9] was “inactive” in each case.

For the molecule `CCCCS(=O)(=O)Cl`, the Potency result in assay [1], in assay [10], in assay [2], in assay [4], in assay [8] and in assay [9] was “inactive” throughout.

In the case of `CC(=NC#N)N(C)Cc1ccc(Cl)nc1`, the Potency entry in assay [1], in assay [10], in [2], in assay [4], in [8] and in [9] was “inactive” in each case.

`C#CC(C)(C)O`: the Potency entry in assay [1], in assay [10], in assay [2], in assay [8] and in assay [9] was “inactive” each time.

For the molecule `NCC1(CC(=O)O)CCCCC1`, the Potency result in [1], in assay [10], in [2], in assay [4], in assay [8] and in [9] was “inactive” in each case.

Regarding `ClCCCCCCCl`, the Potency result in [1], in [10], in [2], in [4], in assay [8] and in assay [9] was “inactive” each time.

For the molecule `O=C1CCCCC1Cl` (configuration not stated), the Potency entry in assay [1], in [10], in [2], in [8] and in [9] was “inactive” each time.

Take `Cc1ccc(S(=O)(=O)N[C@@H](CCCCN)C(=O)CCl)cc1`: the Potency in [1] is 16800 nM (active); in [10] it was 13300 nM (active). Besides, the Potency entry in assay [3], in [4] and in [9] was “inactive” each time.

`Oc1ccc2c3c1O[C@H]1[C@@H](O)C=C[C@H]4[C@@H](C2)NCC[C@@]341`: the Potency entry in assay [1], in assay [10], in assay [2], in assay [4] and in assay [9] was “inactive” throughout.

For `CCC(=O)c1ccc(Cl)cc1`, the Potency entry in assay [1], in assay [10], in [2], in [4], in [8] and in assay [9] was “inactive” throughout.

In the case of `Oc1ccc(Cc2ccc(O)cc2)cc1`, the Potency entry in assay [1], in assay [10], in assay [3], in assay [4], in [7] and in [8] was “inactive” each time. Moreover, in assay [9], the Potency result was “inactive”. The Potency in [5] was 15600 nM [inconclusive] (active); in [6], 2450 nM (active).

With `CCC1(c2cccc(O)c2)CCCCN(C)C1` (configuration not stated), the Potency result in assay [1], in assay [10], in [2], in assay [4] and in assay [9] was “inactive” each time.

Take `CN1C(=O)COc2c(C(=O)NC3CN4CCC3CC4)cc(Cl)cc21` (configuration not stated): the Potency entry in assay [2], in [3], in assay [4], in assay [5], in [7] and in assay [9] was “inactive” in each case. Further, the activation in assay [6] (at 70.3 µM (top of the series)) is 18.3%.

Turning to `CC[C@H](O)C(C[C@H](C)N(C)C)(c1ccccc1)c1ccccc1`, the Potency entry in assay [3], in assay [4], in assay [5], in assay [7], in assay [8] and in assay [9] was “inactive” each time. Further, the activation in [6] (at 95 µM (top of the series)) was -12.1%.

The record behind these values is PubChem BioAssay (Tox21).
